POLI inh: qHTS for Inhibitors of Polymerase Iota; DNA polymerase iota (Homo sapiens), Q9UNA4; Potency, µM (titrated, usually from 115 µM), inactives show top-dose activity, negative = inhibition, actives largely listed as inhibitors; hit rate 1% among 390,000; Pol iota fluorescent replication assay, 10 min
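Fluorescent replication assay read twice, at 0 min and 10 min after adding 50 nM (final) substrate. Enzyme (10 nM) and compounds were first incubated 15 min at room temperature; enzyme-free buffer wells were negative controls.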
WRN helicase inh: qHTS for Inhibitors of WRN Helicase. Bifunctional 3'-5' exonuclease/ATP-dependent helicase WRN (Homo sapiens), Q14191. WRN helicase unwinding, fluorescent forked duplex, kinetic. Potency, µM (titrated, usually from 114 µM), without a hit: top-dose activity change, negative = inhibition, most hits filed as inhibitors. hit rate 0.46% among 360,000. AID 651768, 2012; note: % is set by controls: 0 for no effect and ±100 for the full control effect; nearly all actives have a fitted effect of over 55% in size
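Screening of the MLSMR collection measured strand separation of a quenched forked DNA duplex (100 nM) by 20 nM WRN with 2 mM ATP, all final. Compounds were preincubated with enzyme 15 min at room temperature.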
Pol beta inh: qHTS Assay for Inhibitors of DNA Polymerase Beta | Pol beta primer extension/strand displacement, fluorescence kinetic | P06746 | hit rate 1.3% among 340,000 | AID 485314, 2010 | Potency, µM (top dose mostly 114 µM), without a hit: at the highest dose activity change, negative = inhibition, usual class: inhibitors; note: % is set by controls: 0 for no effect and ±100 for the full control effect
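10 nM enzyme + cpd, 15 min RT; start with substrate 50 nM final; read 0 min and after 10 min RT. Corrected, normalized data; 4-parameter Hill curve fit.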
Pol kappa inh: qHTS for Inhibitors of Polymerase Kappa | AID 588579, 2011 | purified Pol kappa, fluorescent DNA synthesis assay, 10 min | DNA polymerase kappa (Homo sapiens), Q9UBT6 | Potency, µM (series often up to 107 µM), inactives show at the top dose activity, negative = inhibition, most hits filed as inhibitors | hit rate 0.53% among 400,000; note: % is set by controls: 0 for no effect and ±100 for the full control effect
Target sequence (Q9UBT6 whole entry, looked up): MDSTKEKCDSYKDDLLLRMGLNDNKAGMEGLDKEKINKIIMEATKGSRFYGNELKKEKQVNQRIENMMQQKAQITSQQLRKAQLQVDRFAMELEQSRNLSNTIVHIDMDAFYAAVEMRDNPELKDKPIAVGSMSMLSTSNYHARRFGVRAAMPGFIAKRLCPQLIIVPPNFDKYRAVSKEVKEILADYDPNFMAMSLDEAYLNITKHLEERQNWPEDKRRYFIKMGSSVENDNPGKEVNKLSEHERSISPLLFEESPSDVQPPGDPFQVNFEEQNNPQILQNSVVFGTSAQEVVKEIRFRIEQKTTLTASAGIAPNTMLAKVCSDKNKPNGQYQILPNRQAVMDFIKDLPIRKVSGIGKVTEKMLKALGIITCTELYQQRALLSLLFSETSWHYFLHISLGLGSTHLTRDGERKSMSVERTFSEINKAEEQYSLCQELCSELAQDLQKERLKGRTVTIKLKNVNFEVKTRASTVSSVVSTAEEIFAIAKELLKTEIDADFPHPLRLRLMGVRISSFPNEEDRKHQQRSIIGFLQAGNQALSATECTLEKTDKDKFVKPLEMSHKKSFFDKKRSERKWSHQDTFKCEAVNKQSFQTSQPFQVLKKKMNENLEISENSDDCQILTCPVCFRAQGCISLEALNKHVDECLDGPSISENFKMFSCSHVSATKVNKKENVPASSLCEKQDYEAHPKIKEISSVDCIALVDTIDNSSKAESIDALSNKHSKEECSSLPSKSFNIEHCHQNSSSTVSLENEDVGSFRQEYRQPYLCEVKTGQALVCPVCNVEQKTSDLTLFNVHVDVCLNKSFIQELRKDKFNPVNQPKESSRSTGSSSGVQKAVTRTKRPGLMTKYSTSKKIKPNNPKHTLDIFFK
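Activity was followed as the change in fluorescence between reads at 0 and 10 min after starting the reaction with 50 nM substrate. Beforehand, 10 nM polymerase had been preincubated with compound for 15 min at room temperature.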
FEN1 inh: qHTS Assay for the Inhibitors of Human Flap endonuclease 1 (FEN1). hit rate 0.35% among 390,000. P39748. Potency, µM (doses to about 114 µM), inactives show at the highest dose activity change, negative = inhibition, most hits filed as inhibitors. Recombinant FEN1 flap cleavage, fluorescence, 15 min; note: % is set by controls: 0 for no effect and ±100 for the full control effect; nearly all actives have a fitted effect of over 65% in size
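FEN1 at 10 nM preincubated with compounds 15 min at room temperature, then flap DNA substrate added at 50 nM final. Signal read at 0 and 15 min; concentration-response fitted with four-parameter Hill equation.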
Pol eta inh: qHTS for Inhibitors of Polymerase Eta. DNA polymerase eta (Homo sapiens), Q9Y253. recombinant Pol eta, fluorescent DNA replication assay. Potency, µM (top dose mostly 114 µM), without a hit: at the top dose activity change, negative = inhibition, usual class: inhibitors. hit rate 1.2% among 390,000. AID 588591, 2011; note: % is set by controls: 0 for no effect and ±100 for the full control effect
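Fluorescent replication assay: 50 nM final substrate added after a 15 min room-temperature compound preincubation with 10 nM enzyme. Signal taken at 0 min and again at 10 min.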
An asterisk follows results filed as active; ? = inconclusive; . = not tested or not shown; [ ] = dose if it differs, or a comment. Rows were chosen to be rich in hits. Some 2.4% of all compounds tested hit in one or more screens of this group. Calls come from the whole dose curve; as a rule, active = well fitted curve in the direction sought with a large enough effect; inconclusive = small, poorly fitted or top-dose-only effect, or another doubt; inactive = no such curve, though single readings can be large; an effect the other way counts as inactive or inconclusive. Potency is the fitted concentration of half-maximal effect.

SMILES | POLI inh | WRN helicase inh | Pol beta inh | Pol kappa inh | FEN1 inh | Pol eta inh
COc1ccc(N(C(=O)c2ccc(Cl)cc2)S(=O)(=O)c2ccc(C)cc2)cc1 | 41% | . | 1% | 5% | 11% | -2%
CS(=O)(=O)N1CCN(c2nc(-c3cccs3)nc3ccccc23)CC1 | -10% | . | . | -2% | -8% | .
Cc1nn(Cc2ccc(Cl)c(Cl)c2)c(C)c1NC(=O)c1cc(-c2ccco2)on1 | 12% | -10% | 45µM* | -24% | 2% | -4%
O=C(Nc1ccccc1C(=O)N1CCCCC1)c1nsc2ccccc12 | 3% | . | 10% | -3%[60.1 µM] | 2% | 7%
Cc1[nH]n(-c2ccccc2)c(=O)c1C(C[N+](=O)[O-])c1ccc(F)cc1 (stereo not given) | 2.2µM* | ? | 0% | -6% | -19% | -20%
C=CC(C)(C)c1c(O)c(CC=C(C)C)c(O)c2c(=O)c3ccc(O)c(O)c3oc12 | -14% | -12% | . | -17% | -26% | -5%
COc1cc(C(=O)NS(=O)(=O)c2ccccc2C)ccc1Cc1cn(C)c2ccc(NC(=O)OC3CCCC3)cc12 | . | . | 56µM* | ? | . | .
Cc1ccc(Cl)cc1Nc1nc2ccccc2c2nncn12 | 15% | . | ? | -36% | 12% | -22%
O=C(COC(=O)CCN1C(=O)/C(=C\C=C\c2ccccc2)SC1=S)Nc1cc(F)ccc1F | 25µM* | -36%[57.1 µM] | ? | ? | -3% | 32µM*
COc1ccc(C(=O)COC(=O)c2ccccc2O)c(OC)c1 | 28µM* | -24% | . | ? | -14% | 25µM*
Cc1ccc2nc(N/N=C\c3ccc([N+](=O)[O-])o3)nc(-c3ccccc3)c2c1 | ? | -11% | 28µM* | -18% | 5% | ?
O=C1c2ccccc2C(=O)N1CCc1csc(NNc2nc(CCN3C(=O)c4ccccc4C3=O)cs2)n1 | ? | -31% | 25µM* | 89µM* | -14% | ?
COC(=O)c1ccc(-n2nnc(-c3nsc(NC(=O)c4ccc(Cl)cc4)n3)c2C)cc1 | ? | . | 56µM* | -9% | 10% | -23%
O=c1c2cccc3c2c(nn1CN1CCOCC1)-c1ccccc1-3 | -2% | -3% | 12% | -11% | ? | 7%
COc1ccc(C(=O)c2sc(Nc3cc(Cl)ccc3C)nc2N)cc1OC | ? | . | 28µM* | -17% | -3% | -16%
COc1ccc(OC)c(NC(=O)CSc2ncc3c(n2)-c2ccccc2N(C)S3(=O)=O)c1 | 32% | . | -1% | -12% | 1% | -16%
Cc1noc(C)c1C(=O)N1CCC2(CC1)CCN(C(c1ccccc1)c1ccccc1)CC2 | . | . | . | -15%[60.1 µM] | . | .
O=C(CSc1ccc(-c2ccco2)nn1)c1ccc(F)cc1 | 14µM* | 45µM* | ? | 32µM* | ? | ?
Cc1csc(NC(=O)CSc2nncn2C)n1 | -12% | -8% | -19% | 2% | 28% | -7%
COc1ccc(/C=N/NC(=O)c2[nH]nc3c2CCc2ccccc2-3)cc1OC | -52% | -15% | 11µM* | ? | ? | ?
Cc1cc(-c2nc3ncccc3o2)ccc1NC(=O)c1ccc([N+](=O)[O-])o1 | 3.5µM* | -36% | . | -11% | ? | 50µM*
N#CCC(=O)Nc1ccc(C(=O)OCC(=O)c2ccc3c(c2)NC(=O)CO3)cc1 | 22µM* | ? | . | ? | ? | ?
Cc1cccc(NC(=O)Cn2nnc(C(=O)NCc3cccs3)c2N)c1C | 6% | -11% | 0% | -27% | 1% | -10%
C#CCOCCOCCOCCNc1nc(N2CCN(C(=O)CCCCCCCCCCNC(=O)[C@@H](CCSC)n3cc(CCO)nn3)CC2)nc(N2CCN(C(=O)CCCCCCCCCCNC(=O)[C@H]([C@@H](C)CC)n3cc(CCCCCN)nn3)CC2)n1 | ? | ? | . | -15% | 79µM* | ?
N/C(=N\OC(=O)c1cccc2ccccc12)c1cccc([N+](=O)[O-])c1 | ? | -15% | 50µM* | -31% | -19% | -9%
SMILES | POLI inh | WRN helicase inh | Pol beta inh | Pol kappa inh | FEN1 inh | Pol eta inh
COc1ccc(NC(=O)Cn2c(=O)n(-c3ccc(OC)cc3)c(=O)c3sc4ccccc4c32)cc1 | 46% | . | 12% | -2% | 4% | -14%
O=C1C=CC(=O)c2c(O)c(Cl)c(Cl)c(O)c21 | . | . | . | 7.1µM* | . | .
Cc1ccc(-n2c(=O)c3c(c4cc(C)ccc4n3C)n(CC(=O)Nc3cc(C)cc(C)c3)c2=O)cc1 | -3% | . | 21% | 8% | -10% | -15%
O=C1CSc2nc3ccccc3n21 | 3% | -11% | 0% | -16% | -1% | -4%
O=c1cc(-c2ccsc2)oc2cc(-c3ccc4c(c3)OCO4)ccc12 | 20% | 25µM* | . | -2% | -7% | ?
CCN(Cc1ccccc1)C(=O)Cn1cc(S(=O)(=O)Cc2cccc(Cl)c2)c2ccccc21 | 14% | . | 4% | -2% | -10% | -20%
COc1ccc2c3c(cccc13)C(=O)CC2 | 132% | -33% | 16% | -14% | 50µM* | -22%
Cc1cc(C)c(Cn2c3ccccc3c3cnn(CC(=O)NC4CCC(C)CC4)c(=O)c32)c(C)c1 (stereo not given) | -1% | . | -2% | -17% | -2% | -26%
CCOC(=O)c1cc(-c2ccc(F)cc2)n(CCC(=O)Nc2cc(OC)cc(OC)c2)c1C | -24% | . | 12% | -11%[60.1 µM] | -17% | -11%
CSCC[C@H](NC(=O)[C@H](Cc1ccc(OS(=O)(=O)O)cc1)NC(=O)[C@@H](N)CC(=O)O)C(=O)NCC(=O)N[C@@H](Cc1c[nH]c2ccccc12)C(=O)N[C@@H](CCSC)C(=O)N[C@@H](CC(=O)O)C(=O)N[C@@H](Cc1ccccc1)C(N)=O | . | . | . | 7%[60.1 µM] | . | .
O=C(CSc1ccc2nnc(-c3ccc(F)cc3)n2n1)NCc1ccco1 | ? | -24% | ? | -20% | 2% | 2%
O=S(=O)(/N=C(/Sc1ccc(Cl)cc1)c1ccccc1)c1ccccc1 | -15% | . | . | -31% | 79µM* | .
CO/N=C(\C(=O)N[C@@H]1C(=O)N2C(C(=O)[O-])=C(C[N+]3(C)CCCC3)CS[C@@H]12)c1csc(N)n1 | . | . | . | -3%[12 µM] | . | .
C/C(=C(/CCO)SS/C(CCO)=C(\C)N(C=O)Cc1cnc(C)nc1N)N(C=O)Cc1cnc(C)nc1N | . | . | . | 6%[19.4 µM] | . | .
CCOc1ccc(S(=O)(=O)Nc2ccccc2C(=O)N2CCCC2)cc1 | 22% | -19% | 1% | -7% | 2% | -10%
Cc1ccc(S(=O)(=O)Nc2nc3ccccc3nc2Nc2cccc(S(=O)(=O)N3CCCC3)c2)cc1 | 7.1µM* | ? | 11% | ? | 37% | -8%
COc1cc(NC(=O)CSc2ccc(-c3ccco3)nn2)cc(OC)c1 | 50µM* | -9% | ? | -33% | 12% | -17%
C=CC(C)(C)c1[nH]c2ccccc2c1C1=C(O)C(=O)C(c2c[nH]c3c(CC=C(C)C)cccc23)=C(O)C1=O | . | . | . | 1.4µM* | . | .
CNC(=O)c1cc(-c2cccs2)on1 | 3% | . | . | 9% | -6% | .
